The supplement of paper PMC9694430

Key:
Assay in all cases: thermal shift delta Tm vs DMSO control; higher = stronger stabilization (binding)
Conditions in all cases: 12.5 µM; protein concentration 2 µM
LOC_OS01G57100-cb003 = system: LOC_OS01G57100-cb003
Outline: (§1)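 Heating from 25°C to 95°C at 0.05°C/s, fluorescence was recorded for 19.5 μl wells of 2 μM E. coli-expressed, purified rice kinase domain in 100 mM potassium phosphate pH 7.5, 150 mM NaCl, 10% glycerol and 5 × SYPRO Orange with compound in DMSO. Boltzmann fits gave melting temperatures for this differential scanning fluorimetry assay. The shift reported is the mean of three replicates against the DMSO-only protein.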

LOC_OS01G60330-cb001 = system: LOC_OS01G60330-cb001
Outline: as §1

LOC_OS01G60700-cb002 = system: LOC_OS01G60700-cb002
Outline: as §1

LOC_OS01G63280-cb003 = system: LOC_OS01G63280-cb003
Outline: as §1

LOC_OS01G67340-cb003 = system: LOC_OS01G67340-cb003
Outline: as §1

LOC_OS01G70970-cb002 = system: LOC_OS01G70970-cb002
Outline: as §1

LOC_OS02G07810-cb001 = system: LOC_OS02G07810-cb001
Outline: as §1

LOC_OS02G08530-cb003 = system: LOC_OS02G08530-cb003
Outline: as §1

LOC_OS02G14120-cb001 = system: LOC_OS02G14120-cb001
Outline: as §1

LOC_OS02G17970-cb001 = system: LOC_OS02G17970-cb001
Outline: as §1

LOC_OS02G45750-cb003 = system: LOC_OS02G45750-cb003
Outline: as §1

LOC_OS02G54510-cb004 = system: LOC_OS02G54510-cb004
Outline: as §1

LOC_OS03G04050-cb001 = system: LOC_OS03G04050-cb001
Outline: as §1

LOC_OS03G12390-cb001 = system: LOC_OS03G12390-cb001
Outline: as §1

LOC_OS03G27990-cb004 = system: LOC_OS03G27990-cb004
Outline: as §1

LOC_OS03G50450-cb001 = system: LOC_OS03G50450-cb001
Outline: as §1

LOC_OS03G50810-cb003 = system: LOC_OS03G50810-cb003
Outline: as §1

LOC_OS04G35114-cb001 = system: LOC_OS04G35114-cb001
Outline: as §1

LOC_OS04G38480-cb003 = system: T1, LOC_OS04G38480-cb003
T1 sequence (whole entry): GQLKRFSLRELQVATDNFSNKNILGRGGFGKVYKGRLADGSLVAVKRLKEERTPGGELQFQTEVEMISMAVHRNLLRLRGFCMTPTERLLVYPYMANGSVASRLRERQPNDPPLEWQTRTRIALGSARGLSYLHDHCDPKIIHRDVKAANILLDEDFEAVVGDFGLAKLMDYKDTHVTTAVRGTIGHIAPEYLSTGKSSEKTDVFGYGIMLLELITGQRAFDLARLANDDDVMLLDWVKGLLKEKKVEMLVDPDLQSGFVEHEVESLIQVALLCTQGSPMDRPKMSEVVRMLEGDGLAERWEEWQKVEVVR
Outline: as §1

LOC_OS04G41100-cb001 = system: T2, LOC_OS04G41100-cb001
T2 sequence (whole entry): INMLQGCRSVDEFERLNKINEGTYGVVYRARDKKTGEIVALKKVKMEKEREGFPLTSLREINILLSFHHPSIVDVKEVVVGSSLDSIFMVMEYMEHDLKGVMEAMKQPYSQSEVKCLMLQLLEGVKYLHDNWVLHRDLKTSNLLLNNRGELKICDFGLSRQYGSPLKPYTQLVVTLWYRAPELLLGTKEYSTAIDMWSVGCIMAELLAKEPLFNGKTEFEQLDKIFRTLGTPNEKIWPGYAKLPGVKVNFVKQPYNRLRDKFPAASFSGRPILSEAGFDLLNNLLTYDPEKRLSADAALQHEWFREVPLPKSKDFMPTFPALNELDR
Outline: as §1
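Also: purified Escherichia coli-expressed rice kinase domain construct.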

Compound | thermal shift delta Tm (LOC_OS01G57100-cb003) | thermal shift delta Tm (LOC_OS01G60330-cb001) | thermal shift delta Tm (LOC_OS01G60700-cb002) | thermal shift delta Tm (LOC_OS01G63280-cb003) | thermal shift delta Tm (LOC_OS01G67340-cb003) | thermal shift delta Tm (LOC_OS01G70970-cb002) | thermal shift delta Tm (LOC_OS02G07810-cb001) | thermal shift delta Tm (LOC_OS02G08530-cb003) | thermal shift delta Tm (LOC_OS02G14120-cb001) | thermal shift delta Tm (LOC_OS02G17970-cb001) | thermal shift delta Tm (LOC_OS02G45750-cb003) | thermal shift delta Tm (LOC_OS02G54510-cb004) | thermal shift delta Tm (LOC_OS03G04050-cb001) | thermal shift delta Tm (LOC_OS03G12390-cb001) | thermal shift delta Tm (LOC_OS03G27990-cb004) | thermal shift delta Tm (LOC_OS03G50450-cb001) | thermal shift delta Tm (LOC_OS03G50810-cb003) | thermal shift delta Tm (LOC_OS04G35114-cb001) | thermal shift delta Tm (LOC_OS04G38480-cb003) | thermal shift delta Tm (LOC_OS04G41100-cb001)
C=CC(=O)Nc1cccc(Oc2nc(Nc3ccc(N4CCN(C)CC4)cc3OC)ncc2Cl)c1 | -0.16 °C | 0.75 °C | 0.6 °C | 0.05 °C | -0.81 °C | 0.44 °C | 0.62 °C | 1.23 °C | 0.27 °C | 0.24 °C | 0.22 °C | 0.42 °C | 0.85 °C | 5.06 °C | 1.09 °C | 0.52 °C | 2.04 °C | 0.9 °C | -0.58 °C | 0.39 °C
CCS(=O)(=O)c1cccc(-c2cc(C(=O)NC3CCN(C)CC3)c(C)c3[nH]c4ncc(C)cc4c23)c1 | 1.61 °C | 3.88 °C | 0.41 °C | -0.02 °C | 0.99 °C | 6.38 °C | 0.49 °C | 4.38 °C | 10.6 °C | 0.54 °C | 5.63 °C | 2.03 °C | -0.02 °C | 6.67 °C | 3.82 °C | 3.53 °C | 5.67 °C | 6.23 °C | 3.14 °C | 0.65 °C
CCCNC(=O)Nc1ccc(Oc2ncnc3cc(OC)c(OC)cc23)cc1Cl | 0.3 °C | 0.97 °C | -0.2 °C | 0.14 °C | -0.13 °C | -0.25 °C | 0.93 °C | 1.15 °C | -0.1 °C | 0.04 °C | -0.23 °C | -0.21 °C | -0.21 °C | 0.74 °C | -0.33 °C | -0.08 °C | 0.49 °C | 0.48 °C | -0.17 °C | -0.34 °C
C[C@@H](N)[C@H]1CC[C@H](C(=O)Nc2ccncc2)CC1 | 0.49 °C | 1.12 °C | 1.12 °C | 0.48 °C | 0.04 °C | 0.52 °C | 0.9 °C | 0.85 °C | 0.71 °C | 0.32 °C | 0.42 °C | -0.03 °C | 0.29 °C | 0.52 °C | 0.09 °C | 0.25 °C | 0.21 °C | 0.03 °C | 1.42 °C | 0.81 °C
COc1cc(F)c(F)c(Nc2ccc(I)cc2F)c1NS(=O)(=O)C1(C[C@H](O)CO)CC1 [Refametinib (RDEA119, Bay 86-9766)] | 0.45 °C | 1.69 °C | 0.96 °C | 0.75 °C | -0.44 °C | 0.49 °C | 0.84 °C | 0.79 °C | 1.54 °C | 1.26 °C | 0.64 °C | 0.25 °C | 0.61 °C | 0.09 °C | 0.41 °C | 0.71 °C | 0.41 °C | 0.19 °C | 0.79 °C | 0.72 °C
Cc1cnc(Nc2ccc(N3CCN(C)CC3)cc2)nc1Nc1cccc(S(=O)(=O)NC(C)(C)C)c1 | 2.09 °C | 2.84 °C | 1.28 °C | 0.46 °C | 1.05 °C | 3.63 °C | 0.9 °C | 3.06 °C | 8.37 °C | 1.17 °C | 2.16 °C | 1.6 °C | 0.74 °C | 3.11 °C | 1.77 °C | 2.4 °C | 3.61 °C | 3.61 °C | 2.7 °C | 0.79 °C
